According to PubChem BioAssay (Tox21):
Inconclusive results are not listed. Active and inactive are the calls of the source. Unless noted, calls come from the whole dose curve; as a rule, active = well fitted curve in the direction sought with a large enough effect in the repeat runs; inconclusive = weak or mixed curves; inactive = no such curve, though single readings can be large; an effect the other way counts as inactive or inconclusive.

Experiments:
[1] = qHTS assay to identify small molecule agonists of the RXR signaling pathway - cell viability counter screen (AID 1159529); note: nearly all actives have a fitted effect of over 50% in size
In short: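 RXR-alpha-UAS-bla HEK 293T cells in medium with 2% charcoal-stripped FBS were pre-incubated 5 hr, then compound-treated 16 hr at 37 C. Viability was read by CellTiter-Glo luminescence in the same wells as the beta-lactamase assay, with tetraoctyl ammonium bromide as positive control.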

[2] = qHTS assay to identify small molecule antagonists of the retinoid acid receptor (RAR) signaling pathway - cell viability counter screen (AID 1159551); note: nearly all actives have a fitted effect of over 35% in size
In short: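 C3RL4 RARE-luciferase cells, 1,000/well, incubated overnight, then dosed with compound plus 1 uM retinol (final). After 6 hr at 37 C, viability read by CellTiter-Glo ATP luminescence following 30 min at room temperature.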

[3] = qHTS assay to identify small molecule antagonists of the retinoic acid receptor (RAR) signaling pathway (AID 1159552; note: nearly all actives have a fitted effect of over 50% in size; note: potency is the fitted concentration of half-maximal effect)
In short: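 Retinol signaling pathway inhibitors screened in C3RL4 RARE-luciferase reporter cells seeded overnight at 37 C, then compounds added with 1 uM (final) retinol as pathway substrate. After 6 hr at 37 C, luciferase luminescence read after 30 min at room temperature.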

[4] = qHTS assay to identify small molecule agonists of the retinoic acid receptor (RAR) signaling pathway (AID 1159553); details: C3RL4 RARE luciferase reporter, agonist, 6 h; activation: at 73.3 µM (top of the series); note: potency is the fitted concentration of half-maximal effect
In short: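 C3RL4 RARE-luciferase cells were seeded at 1,000/well and grown overnight at 37 C, then exposed to compounds for 6 hr at 37 C, 5% CO2. Luciferase reagent was added and luminescence was read after 30 min at room temperature.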

[5] = qHTS assay to identify small molecule antagonists of the estrogen related receptor (ERR) signaling pathway from Tox21 library - cell viability counter screen (AID 1224834); note: nearly all actives have a fitted effect of over 30% in size
In short: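 ERR reporter cells, 2,000 per well, rested 6 h, then exposed to compound in DMSO for 17.5 hours at 37 C. Viability read as fluorescence after 30 min with CellTiter-Fluor.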

[6] = target: Luciferin 4-monooxygenase (Photinus pyralis) (UniProt P08659); assay: qHTS assay to identify small molecule inhibitors of firefly luciferase (AID 1224835); note: nearly all actives have a fitted effect of over 25% in size
Sequence of Luciferin 4-monooxygenase (Photinus pyralis) (P08659 whole entry, looked up): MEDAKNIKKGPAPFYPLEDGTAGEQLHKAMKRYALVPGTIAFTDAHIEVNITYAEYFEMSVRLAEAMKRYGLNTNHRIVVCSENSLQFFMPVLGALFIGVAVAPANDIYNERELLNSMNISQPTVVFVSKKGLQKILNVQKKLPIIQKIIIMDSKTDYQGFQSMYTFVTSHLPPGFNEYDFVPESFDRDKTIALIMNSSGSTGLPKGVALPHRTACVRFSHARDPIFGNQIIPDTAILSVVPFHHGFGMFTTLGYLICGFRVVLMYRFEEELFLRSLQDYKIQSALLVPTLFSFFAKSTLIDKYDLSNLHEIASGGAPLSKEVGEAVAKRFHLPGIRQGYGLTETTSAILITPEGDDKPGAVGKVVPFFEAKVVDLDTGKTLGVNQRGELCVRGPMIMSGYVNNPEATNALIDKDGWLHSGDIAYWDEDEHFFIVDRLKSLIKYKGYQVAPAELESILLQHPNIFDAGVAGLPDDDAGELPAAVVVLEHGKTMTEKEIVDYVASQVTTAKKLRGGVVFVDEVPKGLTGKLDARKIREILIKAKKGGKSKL
In short: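 Quantitative HTS format; KM concentrations of both substrates. Purified P. pyralis FLuc activity quantified from luminescence images.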

[7] = qHTS assay to identify small molecule agonists of the constitutive androstane receptor (CAR) signaling pathway - cell viability counter screen (AID 1224836); note: nearly all actives have a fitted effect of over 45% in size
In short: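 HepG2 cells stably carrying hCAR and a CYP2B6-2.2kb reporter; 15-concentration compounds plus PK11195 (final 0.75 uM), 23 hr at 37 C/5% CO2. Viability read by CellTiter-Fluor fluorescence.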

[8] = qHTS assay to identify small molecule antagonists of the constitutive androstane receptor (CAR) signaling pathway - cell viability counter screen (AID 1224837); note: nearly all actives have a fitted effect of over 45% in size
In short: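 HepG2 cells stably carrying hCAR and CYP2B6-2.2kb reporter, stimulated with 50 nM CITCO and compounds at 15 concentrations for 23 h at 37 C. Viability measured by CellTiter-Fluor fluorescence.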

[9] = qHTS assay to identify small molecule antagonists of the estrogen related receptor signaling pathway with the pleiotropic PPARgamma coactivator (PGC) from Tox21 10K library - cell viability counter screen (AID 1224840; active = well fitted cell-killing curve with a large enough effect in the repeat runs, not every such curve was filed as active; note: nearly all actives have a fitted effect of over 40% in size)
In short: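 PGC/ERR cells (2,000/well) plated 6 h, then compound-treated for 17.5 h at 37 C. Viability measured by CellTiter-Fluor fluorescence after 30 min at 37 C, multiplexed with the pathway assay.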

[10] = qHTS assay to identify small molecule agonists of H2AX (AID 1224845; active = well fitted activation curve with a large enough effect in the signal ratio in the repeat runs, not every such curve was filed as active; the % refers to the signal ratio)
In short: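 Wild-type CHO-K1 cells plated overnight, then exposed 3 hr at 37C to compounds at 15 concentrations (0.76% DMSO). Lysed, then HTRF anti-pH2AX(S139)-cryptate/anti-H2AX-d2 detection after 24 hr at room temperature; emissions 665 and 620 nm.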

[11] = qHTS assay to identify small molecule agonists of the hypoxia (HIF-1) signaling pathway (AID 1224846; active = well fitted activation curve with a large enough effect in the signal ratio in the repeat runs, not every such curve was filed as active; the % refers to the signal ratio)
In short: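 HRE-bla ME-180 beta-lactamase reporter cells in medium with 0.5% dialyzed FBS, pre-incubated 5 h then exposed to compounds 17 h at 37C, 5% CO2; reporter induction read with CCF4-AM FRET substrate.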

[12] = qHTS assay to identify small molecule agonists of H2AX - cell viability counter screen (AID 1224847; calls by dose curve; note: top concentration of the series differs between compounds; nearly all actives have a fitted effect of over 30% in size)
In short: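 CHO-K1 cells plated overnight at 37C, then exposed 3 h at 37C to compounds at 15 concentrations (0.76% DMSO final). Viability by CellTiter-Glo luminescence after 30 min at room temperature.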

[13] = target: Nuclear receptor subfamily 1 group I member 3 (Homo sapiens) (UniProt Q14994); assay: qHTS assay to identify small molecule antagonists of the constitutive androstane receptor (CAR) signaling pathway (AID 1224838); note: nearly all actives have a fitted effect of over 40% in size
Sequence of Nuclear receptor subfamily 1 group I member 3 (Homo sapiens) (Q14994 whole entry, looked up): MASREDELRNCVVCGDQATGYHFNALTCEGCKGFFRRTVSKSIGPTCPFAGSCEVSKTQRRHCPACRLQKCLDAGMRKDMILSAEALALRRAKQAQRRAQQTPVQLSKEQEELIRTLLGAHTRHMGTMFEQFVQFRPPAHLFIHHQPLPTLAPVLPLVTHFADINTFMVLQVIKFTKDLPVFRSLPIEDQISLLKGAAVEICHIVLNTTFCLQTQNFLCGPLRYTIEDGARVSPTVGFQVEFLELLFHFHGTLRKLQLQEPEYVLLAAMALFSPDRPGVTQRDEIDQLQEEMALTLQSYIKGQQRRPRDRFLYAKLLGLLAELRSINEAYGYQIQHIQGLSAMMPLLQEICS
In short: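 HepG2 cells stably carrying hCAR and a CYP2B6-2.2kb luciferase reporter, seeded 4 hrs before compound (15 concentrations). Stimulated with 50 nM CITCO for 24 hr at 37 C. ONE-Glo luminescence read after 30 min at room temperature.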

[14] = target: Nuclear receptor subfamily 1 group I member 3 (Homo sapiens) (UniProt Q14994); assay: qHTS assay to identify small molecule agonists of the constitutive androstane receptor (CAR) signaling pathway (AID 1224839); note: nearly all actives have a fitted effect of over 15% in size; note: potency is the fitted concentration of half-maximal effect
In short: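 HepG2 cells stably co-transfected with hCAR and a CYP2B6-2.2kb luciferase reporter; compounds at 15 concentrations with 0.75 uM PK11195 present. After 24 hr at 37 C, luciferase read by ONE-Glo luminescence.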

[15] = qHTS assay to identify small molecule agonists of the hypoxia (HIF-1) signaling pathway - cell viability counter screen (AID 1224844; calls by dose curve; note: nearly all actives have a fitted effect of over 50% in size)
In short: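 HRE-bla ME-180 cells, 2,000/well in 0.5% dialyzed FBS medium, treated 17 h at 37C with compounds. Viability read in the same wells as the bla reporter, by CellTiter-Glo luminescence after 30 min at room temperature.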

[16] = target: Thyrotropin receptor (Homo sapiens) (UniProt P16473); assay: qHTS assay to identify small molecule agonists of the thyroid stimulating hormone receptor (TSHR) signaling pathway (AID 1224843; calls by dose curve; note: nearly all actives have a fitted effect of over 45% in size)
Sequence of Thyrotropin receptor (Homo sapiens) (P16473 whole entry, looked up): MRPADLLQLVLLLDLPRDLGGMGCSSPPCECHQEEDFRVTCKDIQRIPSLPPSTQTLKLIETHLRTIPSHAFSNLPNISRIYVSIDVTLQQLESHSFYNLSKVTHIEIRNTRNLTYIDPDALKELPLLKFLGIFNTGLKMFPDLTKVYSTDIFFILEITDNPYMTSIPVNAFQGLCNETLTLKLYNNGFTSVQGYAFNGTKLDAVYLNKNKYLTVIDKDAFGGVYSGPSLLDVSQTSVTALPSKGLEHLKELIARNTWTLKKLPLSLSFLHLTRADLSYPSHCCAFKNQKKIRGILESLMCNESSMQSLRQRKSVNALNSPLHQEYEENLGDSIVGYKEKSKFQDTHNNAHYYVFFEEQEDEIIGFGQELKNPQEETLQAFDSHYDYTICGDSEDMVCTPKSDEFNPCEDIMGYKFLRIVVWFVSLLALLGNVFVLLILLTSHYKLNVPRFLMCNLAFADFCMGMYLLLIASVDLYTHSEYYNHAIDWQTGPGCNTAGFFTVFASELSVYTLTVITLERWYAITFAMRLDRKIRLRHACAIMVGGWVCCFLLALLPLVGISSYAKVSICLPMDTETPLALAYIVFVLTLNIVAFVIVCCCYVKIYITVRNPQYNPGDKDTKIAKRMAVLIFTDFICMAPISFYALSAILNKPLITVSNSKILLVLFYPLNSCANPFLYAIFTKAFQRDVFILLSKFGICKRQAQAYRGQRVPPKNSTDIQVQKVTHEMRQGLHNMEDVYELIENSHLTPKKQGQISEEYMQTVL
In short: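 TSHR-expressing HEK293 cells (800 per well) were exposed to compounds for 30 min at room temperature. cAMP was then detected by HTRF competition with cAMP-d2 and anti-cAMP cryptate, read after 1 h at room temperature. Fifteen concentrations, triplicate.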

[17] = qHTS assay to identify small molecule antagonists of the estrogen related receptor signaling pathway with the pleiotropic PPARgamma coactivator (PGC) from Tox21 10K library (AID 1224841; call rule not given here; note: actives are mostly falling curves and most rising ones were filed inactive; nearly all actives have a fitted effect of over 50% in size; note: potency is the fitted concentration of half-maximal effect)
In short: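 PGC/ERR cell line, 2,000 cells/well, pre-incubated 6 hours at 37 C, then exposed to compounds for 18 hours at 37 C; luciferase read with One-Glo luminescence after 30 min at room temperature.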

[18] = qHTS assay to identify small molecule agonists of the estrogen related receptor signaling pathway with the pleiotropic PPARgamma coactivator (PGC) from Tox21 10K library (AID 1224842); note: nearly all actives have a fitted effect of over 15% in size
In short: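 PGC/ERR reporter cells (NTP line) were seeded 2,000 per well, rested 6 h at 37 C/5% CO2, then pin-dosed with compounds in DMSO for 18 h at 37 C; luciferase read by One-Glo luminescence after 30 min at room temperature.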

[19] = qHTS assay to identify small molecule antagonists of the estrogen related receptor (ERR) signaling pathway from Tox21 library (AID 1224848); note: nearly all actives have a fitted effect of over 50% in size; note: potency is the fitted concentration of half-maximal effect
In short: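 Cells: ERR line, 2,000/well; 6 h preincubation 37 C/5% CO2. Cpd in DMSO via pin tool; 18 h, 37 C. ONE-Glo, 30 min RT, luminescence.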

[20] = qHTS assay to identify small molecule agonists of the estrogen related receptor (ERR) signaling pathway from Tox21 library (AID 1224849; calls by dose curve; note: nearly all actives have a fitted effect of over 15% in size)
In short: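 ERR reporter cells (NTP line) pre-incubated 6 hours at 37 C, then exposed to compounds for 18 hours at 37 C. ONE-Glo luciferase luminescence was read after 30 minutes at room temperature.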
% is set by controls: 0 for no effect and ±100 for the full control effect.

CCCO
inactive: outcome [1] | outcome [2] | Potency [3] | Potency [4] | Potency [5] | Potency [6] | outcome [7] | Potency [8] | outcome [9] | outcome [10] | outcome [11] | Potency [12]

O=C(/C=C/c1ccccc1)NCCO
inactive: outcome [1] | outcome [2] | Potency [3] | Potency [4] | Potency [5] | outcome [7] | Potency [8] | Potency [13] | outcome [10] | outcome [11] | Potency [12]

C=COCCOCCOC=C
inactive: outcome [1] | outcome [2] | Potency [3] | Potency [4] | Potency [5] | outcome [7] | Potency [8] | Potency [13] | Potency [14] | outcome [9] | outcome [15] | outcome [11] | Potency [12]

Cc1cccc(C(=O)O)c1[N+](=O)[O-]
inactive: outcome [1] | outcome [2] | Potency [3] | Potency [4] | Potency [5] | outcome [7] | Potency [8] | Potency [13] | outcome [9] | outcome [16] | outcome [15] | outcome [10] | outcome [11] | Potency [12]

CCNC(=O)/C=C/c1cccc(Br)c1
inactive: outcome [1] | outcome [2] | Potency [3] | Potency [5] | outcome [7] | Potency [8] | Potency [13] | outcome [9] | outcome [16] | outcome [15] | outcome [10] | outcome [11] | Potency [12]
active: Potency [4] 15 µM | Potency [14] 26.6 µM

CC(C)(C)c1ccc(C=O)cc1
inactive: outcome [1] | outcome [2] | Potency [3] | Potency [4] | Potency [5] | outcome [7] | Potency [8] | Potency [13] | Potency [14] | outcome [9] | outcome [15] | outcome [10] | outcome [11] | Potency [12]

C=CCOc1c(Br)cc(C(C)(C)c2cc(Br)c(OCC=C)c(Br)c2)cc1Br
inactive: outcome [1] | outcome [2] | Potency [3] | Potency [4] | Potency [5] | Potency [6] | outcome [7] | Potency [8] | outcome [18] | outcome [16] | outcome [11] | outcome [20]
active: Potency [17] 26.6 µM | Potency [19] 29.9 µM

CNCc1ccccc1
inactive: outcome [1] | outcome [2] | Potency [4] | Potency [5] | Potency [6] | outcome [7] | Potency [8] | Potency [17] | outcome [18] | outcome [15] | outcome [10] | outcome [11] | Potency [12] | Potency [19] | outcome [20]
active: Potency [3] 0.106 µM

Nc1c(NC/C=C\COc2cc(CN3CCCCC3)ccn2)c(=O)c1=O
inactive: activity change, negative = cytotoxicity [1] 0.401% [at 15.8 µM] | activity change, negative = cytotoxicity [2] 3.28% [at 19 µM] | activity, negative = inhibition [3] -5.94% [at 19 µM] | Potency [4] | viability change, negative = cytotoxic [5] -12.4% [at 19 µM] | activity change, negative = inhibition [6] 10.6% [at 23.6 µM] | activity, negative = inhibition [13] 4.07% [at 19 µM] | viability change, negative = cytotoxic [9] 8.26% [at 19 µM] | activation [16] 2.1% [at 19 µM] | activity change, negative = cytotoxicity [15] 1.18% [at 15.8 µM] | activation (H2AX phosphorylation) [10] -1.81% [at 31.6 µM] | activation [11] 0.659% [at 15.8 µM] | activity change, negative = cytotoxicity [12] 2.48% [at 31.6 µM]
